Assay outcomes as filed in PubChem.
Hits are enriched below; roughly 9.5% of the tested compounds scored in any of these assays.
Tau fibril ThT: tau fibrillization inhibition (ThT binding); recombinant tau K18 P301L, heparin-induced fibrillization, ThT fluorescence; Potency, µM (series often up to 57.4 µM), for inactives: top-dose activity, negative = inhibition, usual class: inhibitors; 2.1% of 270,000 active; note: nearly all actives have a fitted effect of over 55% in size
Target sequence (P10636 561-689 P618L limits assumed): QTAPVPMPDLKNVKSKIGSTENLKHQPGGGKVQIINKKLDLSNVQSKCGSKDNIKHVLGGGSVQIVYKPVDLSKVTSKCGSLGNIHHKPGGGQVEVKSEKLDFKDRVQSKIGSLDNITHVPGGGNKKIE
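Recombinant human tau K18 fragment […] carrying P301L, 15 uM unlabeled plus 0.24 uM Alexa 594-labeled, was fibrillized with 20 uM heparin in 100 mM sodium acetate pH 7 for 6 hr at 37 C; 30 uM ThT fluorescence read after 1 hr.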
Tau fibril FP: inhibitors of human tau fibril formation; K18 P301L tau heparin fibrillization, Alexa594 FP, 6 h; Potency, µM (titrated, usually from 57.7 µM), for inactives: at the top dose activity, negative = inhibition, actives largely listed as inhibitors; P10636; 0.39% of 280,000 active; note: nearly all actives have a fitted effect of over 55% in size
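Heparin (20 uM) drove fibril formation of recombinant tau K18 P301L, 15 uM unlabeled with 0.24 uM Alexa 594 label, for 6 hr at 37 C in 100 mM sodium acetate pH 7. Fluorescence polarization (555/632 nm) read 1 hr after 30 uM ThT.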
Tau fluor cs: counter-screen for tau fibril formation inhibitors; tau K18 P301L (four-repeat tau fragment) Alexa594 fluorescence, heparin fibrillization; Potency, µM (titrated, usually from 57.7 µM), for the others: at the highest dose activity change, negative = decrease; 0.93% of 280,000 active; AID 1463; note: nearly all actives have a fitted effect of over 55% in size
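Human K18 P301L tau (15 uM unlabeled plus 0.24 uM Alexa 594-labeled, final) in 100 mM sodium acetate pH 7 was mixed with compound and 20 uM heparin and incubated 6 hr at 37 C.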
NPSR antag: neuropeptide S receptor (human) antagonism, cAMP | Q6W5P4 | CHO-NPSR cells, cAMP TR-FRET, antagonist mode | Potency, µM (series often up to 38.3 µM), for inactives: at the highest dose activity change, negative = inhibition, most hits filed as inhibitors | 1% of 220,000 active; note: nearly all actives have a fitted effect of over 50% in size
HPGD inh: HPGD (human) dehydrogenase inhibition; P15428; purified HPGD, NADH fluorescence kinetic, PGE2 substrate; Potency, µM, for the others: top-dose activity change, negative = inhibition, hits mostly inhibitors; 4.3% of 150,000 active; AID 894; active = well fitted inhibition curve with a large enough effect, not every such curve was filed as active; inconclusive = small, poorly fitted or top-dose-only effect, or another doubt; inactive = no such curve, though single readings can be large or run the other way
Target sequence (P15428 whole entry, looked up): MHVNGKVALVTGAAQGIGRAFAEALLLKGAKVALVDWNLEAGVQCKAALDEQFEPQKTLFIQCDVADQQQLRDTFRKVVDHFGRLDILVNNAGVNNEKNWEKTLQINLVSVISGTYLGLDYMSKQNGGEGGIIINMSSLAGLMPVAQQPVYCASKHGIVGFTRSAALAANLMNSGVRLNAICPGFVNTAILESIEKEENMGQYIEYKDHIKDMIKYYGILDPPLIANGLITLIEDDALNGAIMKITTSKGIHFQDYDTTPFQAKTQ
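NADH formation kinetics: reaction with 30 uM PGE2 and 1 mM NAD+ (final), 20 nM enzyme, Tris-HCl pH 8 with Tween 20, after 15 min compound preincubation at room temperature. Fluorescence change, last versus first of five reads.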
ALDH1A1 block: blocks purified human ALDH1A1 activity; P00352; Purified ALDH1A1, NADH fluorescence, propionaldehyde substrate; Potency, µM (doses to about 75.3 µM), without a hit: at the top dose activity, negative = inhibition, hits mostly inhibitors; 7.3% of 220,000 active; AID 1030; active = well fitted inhibition curve with a large enough effect, not every such curve was filed as active; inconclusive = small, poorly fitted or top-dose-only effect, or another doubt; inactive = no such curve, though single readings can be large or run the other way;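 note: plate controls were no enzyme wells and a reference inhibitor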
An asterisk follows results filed as active; ? = inconclusive; . = not tested or not shown; [ ] = dose if it differs, or a comment. Unless noted, calls come from the whole dose curve; as a rule, active = well fitted curve in the direction sought with a large enough effect; inconclusive = small, poorly fitted or top-dose-only effect, or another doubt; inactive = no such curve, though single readings can be large; an effect the other way counts as inactive or inconclusive. Unless noted, % is set by controls: 0 for no effect and ±100 for the full control effect; potency is the fitted concentration of half-maximal effect.

SMILES	Tau fibril ThT	Tau fibril FP	Tau fluor cs	NPSR antag	HPGD inh	ALDH1A1 block
CS(=O)(=O)Nc1ccc(C(=O)NCC2CCCO2)cc1 (stereo not given)	-3%	-1%	6%	-8%[46.1 µM]	-11%	7%
CN(C)S(=O)(=O)c1ccc(NC(=O)CCNC(=O)c2ccc([N+](=O)[O-])cc2)cc1	?	5%	-11%	1%	.	10µM*
COc1cc(/C=C/c2nc3ccccc3s2)cc(OC)c1O	?	5%	?	-49%	.	?
COC(=O)C/C=C\[C@@H](C)[C@@H](/C=N\O[C@@H](C)c1cn([C@H]2COC[C@H]2O)nn1)OC	-1%[11.5 µM]	-1%[11.6 µM]	-4%[11.6 µM]	.	.	9%[13.5 µM]
COCCNC(=O)/C(C#N)=C/c1cc(C)n(-c2ccc(C)cc2)c1C	?	11%	-11%	43%	.	5.6µM*
C=CCC(O)(C#Cc1ccccc1)c1ccccc1 (stereo not given)	0%	2%	-3%	.	-4%	4%
O=c1[nH]c(=O)c2nnc(N/N=C\c3ccc(O)cc3)nc2[nH]1	4µM*	-1%	-10%	-5%	.	-8%
O=C(Oc1ccccc1)C1O[C@@H]1c1ccccc1 (stereo not given in full)	-12%	-13%	-10%	.	-5%	-7%
COc1ccccc1/C=C/C=N/n1c(-c2ccccc2)n[nH]c1=S	-3%	-12%	-7%	13%	.	28µM*
CC(=O)N1CCN(c2ccccc2NC(=O)c2ccc(-c3cccc([N+](=O)[O-])c3)o2)CC1	-6%	-3%	-7%	-18%	.	14µM*
COc1cccc([C@@H]2Oc3ccc(OC)cc3C(=O)[C@H]2OC(=O)NCCc2ccc(OC)c(OC)c2)c1	?	-4%	-13%	.	-20%	7%
O=C(Nc1nc2ccc(Cl)cc2s1)[C@@H]1CCCN1C(=O)c1cccs1	0%	-1%	-10%	-19%	?	25µM*
S=c1[nH]c2ccccc2s1	-13%	-1%	-7%	.	25µM*	11µM*
CC(NC(=O)COc1ccc(Br)cc1)C(=O)O (stereo not given)	-4%	-3%	3%	-4%[46.1 µM]	-15%	10µM*
Cc1ccc(S(=O)(=O)N(C)Cc2ccc(C(=O)NN=C(CC(C)C)CC(C)C)cc2)cc1	-18%	-6%	1%	-32%	-13%	7.1µM*
Cc1ccc(-c2nc3cnccn3c2Nc2ccc3c(c2)OCCO3)o1	-16%	13%	-18%	-20%[46.1 µM]	-23%	13µM*
CCc1ccc(Oc2c(C(F)(F)F)oc3c(CN4CCC(C)CC4)c(O)ccc3c2=O)cc1	-10%	14%	-3%	.	.	.
CCOc1ccc(NC(=O)CN2CCN(CC(=O)Nc3ccc(F)cc3F)CC2)cc1	1%	0%	6%	.	.	.
O=C1C2C3C=CC(C4CC34)C2C(=O)N1/N=C/c1ccc(-c2cccc([N+](=O)[O-])c2)o1 (stereo not given)	?	14%	?	-2%	13µM*	14µM*
COC(=O)CN1C(=O)C2(OCCCO2)c2ccccc21	-7%	-4%	-6%	-28%[7.67 µM]	-8%	-7%
CN(C)c1ccc(N=Nc2ccccc2C(=O)OCC(=O)N2CCCC2)cc1	13µM*	6%	-24%	-25%[46.1 µM]	-12%	-10%
Cc1nc2ccccn2c1C(=O)NN	-5%	2%	-3%	-2%[46.1 µM]	.	2.2µM*
O=C1C=CC(=O)N1c1ccc(O)cc1	-20%	-13%	-14%	?	.	.
C=CCn1c(SCC(=O)C(C)(C)C)nnc1-c1cccs1	-4%	?	-1%	-4%[46.1 µM]	14µM*	13µM*
COc1ccc(CC(=O)Nc2ccc(C(N)=O)cc2)cc1	-11%	2%	-13%	26%	.	.
SMILES	Tau fibril ThT	Tau fibril FP	Tau fluor cs	NPSR antag	HPGD inh	ALDH1A1 block
Cc1[nH]c2ccccc2c1/C=N/Nc1ccc(F)cc1F	13µM*	5%	?	0%	-21%	?
O=C(NCCc1c[nH]c2ccccc12)C1CCN(c2nnc(N3CCCC3=O)s2)CC1	?	15%	-21%	-6%[46.1 µM]	-6%	0.32µM*
Cc1ccc(/C=N\Nc2nc3ccc(Cl)cc3[nH]2)o1	?	13%	?	-20%[46.1 µM]	-13%	-1%
Cc1ccc(NC(=O)CSc2nc3ccc(NC(=O)c4cccs4)cc3s2)c(C)c1	-10%	18µM*	?	.	.	.
O=C(O)c1cnc2ccccc2n1	-3%	7%	1%	-12%[46.1 µM]	?	25µM*
CCC(C)NC(=O)c1ccc2c(Cl)c3c(nc2c1)CCC3 (stereo not given)	-6%	10%	4%	-22%	.	.
CCc1cccc(NC(=O)C(CC(C)C)NS(=O)(=O)c2ccc3c(c2)oc(=O)n3C)c1 (stereo not given)	-3%	4%	-17%	.	.	.
O=C(N/N=C/c1ccc([N+](=O)[O-])o1)c1cc2c(ccc3ccccc32)o1	1.1µM*	-8%	?	?	.	-3%
Fc1ccc(-c2csc(=S)[nH]2)cc1	?	-4%	-20%	-7%	.	3.5µM*
O=C(NC(=S)Nc1ccccc1N1CCOCC1)c1cccs1	-11%	9%	-28%	-3%	-14%	40µM*
COc1ccccc1Nc1c2c(nc3ccc(NC(=O)c4ccc(N(C)C)cc4)cc13)CCCC2	16µM*	0%	11µM*[quencher]	.	.	.
Cc1c(NS(=O)(=O)c2ccc(N3CCCCC3)c([N+](=O)[O-])c2)c(=O)n(-c2ccccc2)n1C	?	2%	-1%	4%	-4%	-3%
CCSC1=C(C#N)C(c2ccccc2Cl)CC(=O)N1 (stereo not given)	3%	-1%	1%	2%[46.1 µM]	-8%	?
NC(=O)c1ccc[n+](CC(=O)OCCC23CC4CC(CC(C4)C2)C3)c1	-3%	-1%	-3%	0%[46.1 µM]	-7%	25µM*
COc1ccc(-n2c(COc3cccc4cccnc34)nnc2SCC(=O)O)cc1	-2%	?	-3%	-13%	.	?
CC(=O)NC(Cc1c[nH]c2ccccc12)C(=O)Nc1ccc2c(c1)OCO2 (stereo not given)	-13%	2%	-12%	-7%[46.1 µM]	-6%	11%
COc1ccc(-n2c(=S)[nH]c3cc(C(=O)NCCCN4CCCC4=O)ccc3c2=O)cc1	-10%	-11%	-1%	-9%[46.1 µM]	-9%	18µM*
CN(C(=O)COC(=O)c1ccc(=O)n(Cc2ccccc2)n1)c1ccccc1	-1%	-10%	-6%	8%	.	8%
COC(=O)C1=C(C(=O)OC)SC2(S1)C(C(=O)OC)=C(C(=O)OC)SC1=C2c2cc(C)ccc2NC1(C)C	13µM*	?	?	-23%[46.1 µM]	10µM*	8.9µM*
COc1ccc(C(=O)NN/C(=N/S(=O)(=O)c2ccc(C)cc2)c2ccccc2)cc1	?	-11%	-17%	19%	.	.
CN1Cc2c(N3CCOCC3)nc3sc(C(=O)c4ccc(Br)cc4)c(N)c3c2CC1(C)C	?	?	?	13µM*	.	.
